Screening results from PubChem.
This excerpt belongs to a sample that is enriched for hits.
Methyltransferases: Primary Screen for Target Class Profiling of Small Molecule Inhibitors of Methyltransferases; purified enzyme, MTase-Glo SAH luminescence; active compounds read low; calls only at 40 µM; actives 3.9% (n = 25,000); call rule not given here
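Each enzyme was reacted with SAM and its substrate, with compounds tested once at 40 uM; SAH formed was read by MTase-Glo luminescence.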
Active calls of the source: *; i = inactive; + = active, no number; ! = a repeat was not active. % is scaled to controls: 0 for no effect and ±100 for the full control effect.

SMILES	Methyltransferases
CC1CCC2C(=CCC(O)C2(C)C)C1(C)Cc1c(O)cc(CO)c(C=O)c1O (stereo not drawn)	i
CCOCCCNC(=O)CCn1ccc2cc(S(=O)(=O)N3CCCCC3)ccc21	i
CCOCCOc1cccc(C(=O)N2C[C@@H](N(C)C)[C@H](C(C)C)C2)c1	i
CNc1cc(C2CC(Nc3nc(N)nc(C)c3Cl)C2)nc(COC)n1 (stereo not drawn)	i
CC(C)CCn1c(=O)c2ccccc2n2c(CCC(=O)NCCCN3CCOCC3)nnc12	i
CCCCOc1ccccc1-c1cc2n(n1)CC(C)(C(=O)NC1CCCCC1)N(CCC)C2=O (stereo not drawn)	i
Cc1ccc(CN2CCCn3nc(C(=O)NCCc4cccs4)cc3C2=O)cc1	i
CN1C(=O)CCCCC1C(=O)NCCN1CCCCC1 (stereo not drawn)	i
O=c1[nH]ccc2nc(-c3ccc(CN4CCC(c5nc(-c6ccccn6)n[nH]5)CC4)cc3)c(-c3ccccc3)cc12	+
CCOC(=O)c1cc2n(n1)CC(C)(C(=O)NC1CCC(C)CC1)N(c1cccc(OC)c1)C2=O (stereo not drawn)	i
CC(C)CC(=O)N1CCN(c2nnc3ccc(C(F)(F)F)cn23)CC1	i
NC[C@H]1O[C@@H](n2cnc3c(N)ncnc32)[C@H](O)[C@@H]1O	+
C=C1C(=O)O[C@H]2[C@H]1[C@@H](OC(=O)/C(C)=C\C)C[C@]1(C)O[C@@H]1[C@H]1O[C@H]1C(=C)[C@H]2O	i
CC(=O)CC1CCC(C(C)C(=O)OCC(O)CO)O1 (stereo not drawn)	i
CCc1c(Cl)c(O)c(Cl)c(O)c1C(=O)O[C@H]1[C@H](O)[C@H](OC)[C@H](OC/C2=C\C=C\C[C@H](O)/C(C)=C\[C@H](CC)[C@@H](O[C@@H]3OC(C)(C)[C@@H](OC(=O)C(C)C)[C@H](O)[C@@H]3O)/C(C)=C/C(C)=C/C[C@@H]([C@@H](C)O)OC2=O)O[C@@H]1C	+
CSc1cccc(N2C(=O)c3cc(C(C)(C)C)nn3CC2(C)C(=O)NC2CCCCC2)c1 (stereo not drawn)	i
O=C(/C=C/c1ccc(O)cc1)OC[C@H]1O[C@H](O[C@@]2(CO)O[C@@H](CO)[C@H](O)[C@H]2O)[C@H](O)[C@@H](O)[C@@H]1O	i
CCNc1ncnc2sc3c(c12)CCN(Cc1ccncc1)C3	i
Cn1ncc(N2CCC(C(=O)N3CCC(C(N)=O)(N4CCCCC4)CC3)C2)cc1=O (stereo not drawn)	i
CCC(=O)Nc1cccc(Oc2nc(Nc3ccc(N4CCN(C)CC4)cc3OC)ncc2Cl)c1	i
N#Cc1ccc2[nH]cc(CCCCN3CCN(c4ccc5oc(C(N)=O)cc5c4)CC3)c2c1	+
CN(C)c1cccc(-c2nc(-c3nnn4c3COC(c3ccccc3Cl)C4)no2)c1 (stereo not drawn)	i
O=C(O)CCCc1c[nH]c2ccccc12	i
COc1cc2ncnc(Nc3cc(Br)c(O)c(Br)c3)c2cc1OC	i
O=C1CN(Cc2ccc(-c3ccccc3)cc2)CCN1c1ccc(Cl)nn1	i
SMILES	Methyltransferases
Nc1nc(NC2CC2)cc(-c2cccc(Cl)c2Cl)n1	+
Cc1ncc2n1C(=O)N(C1CCN(Cc3ccncc3)CC1)C2	i
O=C(O)c1cc(-c2c(-c3ccccc3)nn3ccccc23)n[nH]c1=O	i
COCC1CN(C)CC12CCN(S(=O)(=O)Cc1ccc(F)cc1)CC2 (stereo not drawn)	i
O=C(NC[C@H]1OC[C@@H](NC2CCCCC2)[C@@H]1O)N1CCOCC1	i
Oc1ccc([C@@H]2Oc3ccc(O)cc3[C@@H]3CCC[C@@H]32)cc1	i
C=C1CC2OC(=O)C(=C)C2C(OC(=O)/C(C)=C\C)CC2(C)OC1=CC2=O (stereo not drawn)	i
O=C1NC(=O)C(c2cnc3ccccn23)=C1c1cn2c3c(cc(F)cc13)CN(C(=O)N1CCCCC1)CC2	+
CC1(C(=O)NC2CCCCCCC2)Cn2c(cc3occc32)C(=O)N1Cc1ccc(Cl)cc1 (stereo not drawn)	i
Fc1ccc(-c2cc(C3CCNCC3)[nH]n2)cc1	i
CCCc1cc2c(-c3ccccc3)cc(=O)oc2cc1OCc1ccc(C(=O)O)o1	+
O=c1[nH]c(C2CCCN([S+](=O)([O-])c3cccc(C(F)(F)F)c3)C2)nn1-c1ccccn1 (stereo not drawn)	i
N#Cc1ccc(CN2CCC3(CC(c4cccc(C(F)(F)F)c4)=NO3)C2)cc1 (stereo not drawn)	i
CC1(C)CC[C@]2(C(=O)O[C@@H]3O[C@H](CO)[C@@H](O)[C@H](O)[C@H]3O)CC[C@]3(C)C(=CCC4[C@@]5(C)CC[C@H](O[C@@H]6O[C@H](C(=O)O)[C@H](O)[C@H](O)[C@H]6O)C(C)(C)C5CC[C@]43C)[C@@H]2C1 (stereo partly drawn)	+
NC(=O)c1ccccc1Nc1ccnc(Nc2cccc(O)c2)n1	+
Cc1nn(C)c(C)c1CCN(C)C(=O)C1CCN(C(=O)N2CC3CC(C2)[C@H]2CCCC(=O)N2C3)CC1 (stereo partly drawn)	i
CCCN1C(=O)c2cc(C(=O)NCc3cccnc3)nn2CC1(C)C(=O)NC1CCCC1 (stereo not drawn)	i
Cn1c(=O)c2ccc(C(=O)NC3CCCC3)cc2n2c(SCc3ccccc3)nnc12	i
CCN1CCN(Cc2ccc(NC(=O)c3ccc(C)c(NC(=O)c4cncc(-c5cccs5)c4)c3)cc2C(F)(F)F)CC1	i
Clc1ccc(-c2csc(NN=C3CCCC3)n2)cc1	+!
Nc1c(-c2ccccc2)nc(Cl)c2c(O)n[nH]c(=O)c12	i
Cc1cccc(NC(=O)Cn2c(=O)oc3cc(S(=O)(=O)NCc4ccccc4)ccc32)c1	i
CCCn1c(=O)c2ccc(Cl)cc2n2c(=O)n(CC(=O)c3ccccc3)nc12	i
CCC1c2ccc(C)n2CCN1C(=O)Nc1cc(OC)cc(OC)c1 (stereo not drawn)	i
CCOCCCNC(=O)c1cc2c(=O)[nH]c(-c3ccccc3)cn2n1	i
SMILES	Methyltransferases
C[C@@H]1C[C@@H](O)[C@@]23CO[C@]2(CO)CCC[C@@H]3[C@@]12C[C@@H](c1ccoc1)OC2=O	i
COc1ccc(/C=C/c2nc(NCCCN(C)C)c3ccccc3n2)cc1	+
CC1CC(C)CN(CCCN2C(=O)c3ccc(-c4ccco4)n3CC2(C)C(=O)NC2CCCCC2)C1 (stereo not drawn)	i
CC(=O)OC/C(=C/C(=O)O)CC[C@@H]1C(CO)=CC[C@@H]2C(C)(C)CCC[C@@]12C	+
CSc1cccc(N2C(=O)c3cc(-c4ccco4)nn3CC2(C)C(=O)NC2CCCCC2)c1 (stereo not drawn)	i
Cc1ccsc1CN1CCCC(O)(CN(C)C)C1 (stereo not drawn)	i
CC1CCCC(NC(=O)Cn2c(=O)oc3cc(S(=O)(=O)N4CCCC4)ccc32)C1C (stereo not drawn)	i
CCCn1c(=O)c2cc(Cl)ccc2n2c(SCC(=O)Nc3cc(Cl)ccc3OC)nnc12	i
CC(C)n1c(=O)c2ccc(C(=O)NC3CCCCC3)cc2n2c(=O)n(Cc3cccc(Cl)c3)nc12	i
CN1CCN(CCCN2c3ccccc3Sc3ccc(Cl)cc32)CC1	i
CC1(C)CCC[C@@]2(C)[C@H]1[C@H](O)C=C(CO)[C@]2(O)CO	i
